Source: PubChem (National Center for Advancing Translational Sciences (NCATS))
Only some compounds are listed: those with a hit (about 5% of all), similar ones and a draw of the others.
HCMV antiviral = inhibitors of human cytomegalovirus | HFF cells, HCMV-luciferase reporter, 72 h; hits give low values | 410,000 compounds, 4.5% hits | activity change, negative = inhibition, % at 57.5 µM; in the data active = activity change below about -60%; inconclusive = no clear call, values can overlap the other calls; inactive = above about -39%
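Human foreskin fibroblasts infected with luciferase-reporter HCMV at MOI 1 PFU/cell, compounds at two doses. Luciferase measured 72 h post infection; normalized to buffer-only basal and Salinomycin (10uM) controls.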
VACV mCherry inh = inhibitors of vaccinia virus infection (mCherry reporter signal). Vaccinia virus mCherry reporter infection, fluorescence. Potency, µM (series often up to 36.5 µM), inactives show at the highest dose activity change, negative = inhibition, usual class: inhibitors. 310,000 compounds, 0.63% hits. AID 720579; calls by dose curve; tested in A549 cells; note: potency is the fitted concentration of half-maximal effect; nearly all actives have a fitted effect of over 35% in size
LmPK inh = blocks Leishmania mexicana pyruvate kinase activity; purified LmPK, Kinase-Glo ATP luminescence, 1 h; Potency, µM (series often up to 57.5 µM), without a hit: at the top dose activity change, negative = inhibition, usual class: inhibitors; Q27686; 290,000 compounds, 0.37% hits; note: potency is the fitted concentration of half-maximal effect
Target sequence (Q27686 whole entry, looked up): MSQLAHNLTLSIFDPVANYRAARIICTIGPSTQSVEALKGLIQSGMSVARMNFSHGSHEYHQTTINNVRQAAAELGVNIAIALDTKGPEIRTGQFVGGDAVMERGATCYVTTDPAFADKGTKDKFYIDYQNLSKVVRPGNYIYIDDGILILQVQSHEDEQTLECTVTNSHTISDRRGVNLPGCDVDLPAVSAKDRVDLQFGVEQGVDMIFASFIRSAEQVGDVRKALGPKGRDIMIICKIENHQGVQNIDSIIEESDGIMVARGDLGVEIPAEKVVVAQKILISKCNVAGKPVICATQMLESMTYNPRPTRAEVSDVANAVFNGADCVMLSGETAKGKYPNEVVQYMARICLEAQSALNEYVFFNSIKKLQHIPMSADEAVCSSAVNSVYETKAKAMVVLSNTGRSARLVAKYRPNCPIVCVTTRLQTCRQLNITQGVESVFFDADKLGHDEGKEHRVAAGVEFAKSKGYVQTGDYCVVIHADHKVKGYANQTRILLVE
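qHTS format; LmPK 0.1 nM; substrates PEP 0.5 mM and ADP 0.1 mM. One-hour room-temperature incubation, then coupled luciferase luminescence; 0.5 nM enzyme wells mark activation.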
TbPYK inhibitor = inhibitors of Trypanosoma brucei pyruvate kinase. AID 624173. Potency, µM (top dose mostly 76.8 µM), for the others: at the highest dose activity, negative = inhibition, usual class: inhibitors. TbPYK enzyme, Kinase-Glo Plus ATP luminescence, 45 min. 410,000 compounds, 0.12% hits; note: potency is the fitted concentration of half-maximal effect; nearly all actives have a fitted effect of over 50% in size
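Readout: single end-point luminescence (Kinase-Glo Plus, 10 min). Reaction conditions were TbPYK/substrate plus 130 uM ADP, 45 min at RT, pH 7.2 TEA buffer. No-enzyme wells served as controls, and data were normalized before concentration-response fitting.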
VACV Venus inh = vaccinia inhibition (Venus reporter); AID 720580; 330,000 compounds, 0.46% hits; Potency, µM (series often up to 36.5 µM), without a hit: top-dose activity change, negative = inhibition, hits mostly inhibitors; Vaccinia virus Venus reporter expression, fluorescence; calls by dose curve; tested in A549 cells; note: potency is the fitted concentration of half-maximal effect; nearly all actives have a fitted effect of over 30% in size
* = called active by the depositor; i = inactive; ? = inconclusive; · = not tested or not shown; + = active, no number; ! = not active in a repeat; [ ] = remark or other dose. Unless noted, calls come from the whole dose curve; as a rule, active = well fitted curve in the direction sought with a large enough effect; inconclusive = small, poorly fitted or top-dose-only effect, or another doubt; inactive = no such curve, though single readings can be large; an effect the other way counts as inactive or inconclusive. % is set by controls: 0 for no effect and ±100 for the full control effect.

SMILES | HCMV antiviral | VACV mCherry inh | LmPK inh | TbPYK inhibitor | VACV Venus inh
Cc1ccc(C(=O)Nc2nc(C)c(C)s2)o1 | 36.0 | -16.9% | 14.1µM* | -23.6% | -13.1%
Cc1ccccc1S(=O)(=O)N1[C@@H](c2ccccc2)C(C(=O)O)=CC[C@H]1c1ccc(Cl)cc1 | -99.0* | i | · | 0.6% | -11.5%
CCCCCCCCCCCCCCCC[n+]1ccc(/C=N/O)cc1 | -97.1* | 11.2µM* | 3.2% | 1.2% | 10µM*
O=[N+]([O-])c1ccc(N2CCN(c3cccc(Cl)c3)CC2)nc1 | ? | · | 1.1% | -4.3% | ·
O=C(Nc1cc(Sc2ccccn2)cc([N+](=O)[O-])c1)c1cccc(F)c1 | -67.3* | ? | 1.3% | 4.9% | ?
CC(C)(C)C(=O)Cn1c[n+](N)cn1 | -13.9 | · | -0.3% | -4.3% | -18.8%
O=C(Nc1cc(C(F)(F)F)ccc1N1CCOCC1)c1cccnc1Cl | -24.9 | -3.9% | 0.6% | 0.6% | 9.4%
Cc1ccc(C=C2C(=O)c3ccccc3C2=O)o1 | -19.8 | i | 4.47µM* | ? | -4.6%
COc1ccc(/C=N/Nc2ncnc3c2[nH]c2ccc(C)cc23)c(OC)c1OC | -80.2* | -14.1%[7.34 µM] | -2.0% | -3.1% | -10.0%[7.34 µM]
Cc1cc(NC(=O)CSc2nc3ccccc3c(=O)n2C2CCCC2)no1 | -62.2* | · | 0.0% | 0.0% | ·
c1ccc2c(-c3nc4ccccc4[nH]3)cccc2c1 | 6.5 | -16.4% | · | -11.0% | -27.8%
COc1ccc(/C(C)=N\NC(=O)CNC(=O)C(c2ccccc2)c2ccccc2)cc1OC | -20.1 | -18.6% | 10.0% | 0.4% | ?
Cc1ccc2c(c1)N(C)/C(=C/c1cccc[n+]1CCO)S2 | -97.1* | · | 0.3% | -5.5% | ·
Cc1ccc[n+](Cc2ccc([N+](=O)[O-])cc2)c1 | -7.7 | · | 0.9% | 4.1% | ·
CS(=O)(=O)N1CCN(C(=O)c2cccnc2)CC1 | -8.8 | i | -2.2% | 1.5% | -13.0%
Cc1ccc(-c2nnc(SCC(=O)Nc3ccccc3F)o2)cc1 | -94.9* | -17.1% | 7.4% | -1.9% | -10.8%
CCCNC(=S)Nc1ccc(Cl)cc1C | 1.6 | i | -0.9% | -14.5% | -7.1%
COc1ccc(NC(=O)c2cn(-c3ccccc3)nc2-c2ccncc2)cc1 | -22.9 | i | 0.7% | -2.6% | -11.8%
Cc1c(Cl)cccc1NC(=O)CN(C1CCCCC1)S(C)(=O)=O | 24.1 | · | 7.5% | -3.4% | ·
COc1ccc(NC(=O)C(C)N2c3cccc4cccc(c34)S2(=O)=O)cc1OC (stereo not given) | -79.9* | ? | 1.4% | -18.8% | -26.1%
CCN(CC)c1nc(-c2ccc(Cl)cc2)cc(C(F)(F)F)c1C#N | -5.9 | · | -1.0% | -4.9% | -8.5%
O=C1NC2(O)C(=O)c3ccccc3C2(O)N1 (stereo not given) | -29.5 | -5.7% | -0.3% | -4.6% | 0.8%
COc1ccc(OCC(=O)N2CCN(c3nnc(-c4ccc(C)cc4)c4ccccc34)CC2)cc1 | -28.8 | ? | -4.0% | -3.7% | ?
O=C(C#Cc1ccccc1)Nc1ccccc1F | -96.1* | · | ? | -8.5% | ·
CCCCN(c1ccc(C(=O)OC)cc1)S(=O)(=O)c1ccccc1 | 5.2 | -5.0% | 0.4% | 1.7% | -1.1%
SMILES | HCMV antiviral | VACV mCherry inh | LmPK inh | TbPYK inhibitor | VACV Venus inh
CCS(=O)(=O)N1Cc2ccccc2CC1C(=O)N(C)Cc1ccc(OC)cc1OC (stereo not given) | -18.5 | i | -6.0% | 3.1% | -15.3%
Cc1cc(SCC(=O)Nc2ccc(O)cc2)n2nc(C)c(-c3ccccc3)c2n1 | -61.9* | i | 2.3% | 1.6% | -16.0%
CC(=O)N1CCc2c(sc(NC(=O)CN3C(=O)c4ccccc4C3=O)c2C(N)=O)C1 | ? | i | 5.1% | -0.3% | -17.7%
O=C(NC(=O)c1cccc(F)c1)Nc1ccc(-c2cc(C(F)(F)F)nn2-c2ccccc2)cc1 | 1.5 | -14.0% | · | -4.7% | -12.3%
CN1CCN(C(=S)c2ccc(Br)cc2)CC1 | 5.8 | -1.5% | 4.6% | ? | 5.3%
COc1ccc(N2CCN(C(=O)NCc3ccc(OC)c(OC)c3)CC2)cc1 | -67.7* | -0.6% | 2.2% | 2.7% | -11.1%
O=C(CSc1nc(-c2ccc(Cl)cc2)nc2c1Cc1ccccc1O2)N1CCCCC1 | 10.8 | -5.3% | · | -9.6% | -7.6%
O=c1c(Br)ccc(Br)cc1Br | -77.1* | ? | · | -15.5% | ?
COc1ccccc1C(=O)COC(=O)Cn1nc(C)c([N+](=O)[O-])c1C | -11.8 | -18.4% | · | -2.8% | -9.5%
COCCCn1c(-c2ccc(S(=O)(=O)N3CCOCC3)cc2)csc1=Nc1ccccc1 | -88.0*! | -5.2% | 3.5% | -2.4% | ?
Oc1c(CN2CCCCC2)cc(Br)c2cccnc12 | -102.1* | · | -1.7% | -6.5% | ·
COc1ccc(S(=O)(=O)N(CC(=O)Nc2cccnc2)c2ccc(Cl)cc2)cc1 | -103.7* | -10.3% | · | 1.5% | -9.4%
CCc1ccc(N(CC(=O)NC2CCCCC2)C(=O)CCC(=O)Nc2ccccn2)cc1 | -15.4 | -0.9% | -6.5% | 0.4% | 1.6%
O=C(O)c1cccc(NC(=O)c2ccccc2NC(=O)c2ccco2)c1 | 6.0 | 3.0% | -11.3% | 4.8% | 3.9%
Cc1ccc(S(=O)(=O)N(C)c2ccc(C(=O)N3CCN(Cc4ccc5c(c4)OCO5)CC3)cc2)cc1 | -95.0* | · | 0.7% | 8.4% | ·
Cc1ccc(S(=O)(=O)N2CCC(=O)N(CCOC(=O)Nc3cccc(Cl)c3)CC2)cc1 | -64.3* | -9.4% | 2.4% | -13.7% | ?
CCN(CC)CCNC(=O)C(Cl)=C1C(Cl)=C(Cl)C(Cl)=C1Cl | -76.3* | 2µM* | · | -3.3% | 0.794µM*
O=C1CN(S(=O)(=O)c2ccccc2)CC(=O)N1CCc1ccccc1 | -23.8 | · | 8.3% | -4.1% | ·
CC(=NNc1nc2ccccc2o1)c1cc2ccccc2cn1 | -99.1* | ? | · | -4.0% | 0.708µM*
CCc1ccc(C2=C(C)C(N3CCC(C(=O)Nc4ccc(F)cc4)CC3)=NS2(=O)=O)cc1 | -33.1 | -18.5% | · | 2.2% | -25.3%
C/C(=N\NC(=O)C12CCC(C)(C(=O)O1)C2(C)C)c1ccccc1O (stereo not given) | -103.1* | ? | -3.2% | 1.3% | -23.7%
CCS(=O)(=O)C(=C1Nc2ccccc2N1)S(=O)(=O)CC | -97.7* | · | 2.8% | -8.8% | -3.7%
COCCNC(=S)Nc1ccc(Cl)c(Cl)c1 | ? | -2.3% | 0.1% | -4.4% | -1.0%
Cc1cc(-c2ccc(C)c(S(=O)(=O)N3CCN(c4ccc([N+](=O)[O-])cc4)CC3)c2)on1 | -73.0* | i | -9.1% | -0.6% | -7.2%
COc1cccc(NC(=O)CN(C)C(C)C(=O)Nc2ccc(C(C)=O)cc2)c1 (stereo not given) | 33.1 | · | 9.5% | -1.3% | ·
